Compound activity: PubChem BioAssay, National Center for Advancing Translational Sciences (NCATS)
A selection: hits, their analogues and other compounds. The true share with any hit is near 2.4%.
D2 PAM-1: Beta-Arrestin HTS for Positive Allosteric Modulators of the Human D2 Dopamine Receptor: Potentiators; D(2) dopamine receptor (Homo sapiens), P14416; 360,000 compounds, 0.23% hits; potentiation, % (test concentration not listed); DiscoveRx D2 beta-arrestin cells, luminescence, 90 min; 100% = 57 uM dopamine signal; in the data active = potentiation above about 50%
Target sequence (P14416 whole entry, looked up): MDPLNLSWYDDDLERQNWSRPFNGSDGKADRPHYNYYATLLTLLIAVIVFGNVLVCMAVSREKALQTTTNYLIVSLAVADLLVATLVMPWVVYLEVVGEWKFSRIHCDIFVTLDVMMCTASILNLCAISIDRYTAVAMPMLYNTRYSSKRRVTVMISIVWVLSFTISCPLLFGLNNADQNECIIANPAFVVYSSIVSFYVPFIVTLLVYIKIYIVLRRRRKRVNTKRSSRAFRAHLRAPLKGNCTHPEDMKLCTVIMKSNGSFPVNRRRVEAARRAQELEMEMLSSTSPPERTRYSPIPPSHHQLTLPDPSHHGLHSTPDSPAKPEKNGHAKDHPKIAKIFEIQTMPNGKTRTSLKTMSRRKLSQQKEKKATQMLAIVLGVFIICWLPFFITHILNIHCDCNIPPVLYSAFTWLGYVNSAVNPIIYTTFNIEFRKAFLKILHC
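PathHunter beta-arrestin assay in DiscoveRx D2 cells. Compounds were added with an EC20 of dopamine (50 nM final) for 90 min at 37 deg C. Luminescence was read 1 h after detection reagent, with 57 uM dopamine as the EC100 control.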
D2 ag-1: Beta-Arrestin HTS for Positive Allosteric Modulators of the Human D2 Dopamine Receptor: Agonists. D(2) dopamine receptor (Homo sapiens), P14416. DiscoveRx PathHunter D2 beta-arrestin, luminescence, 90 min; 100% = 57 uM dopamine signal. activation, % (test concentration not listed). 360,000 compounds, 0.084% hits; in the data active = activation above about 40%
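Agonist mode: compounds alone added to overnight-plated D2 PathHunter cells for 90 min at 37 C, with 57 uM final dopamine (EC100) defining full response. Beta-arrestin recruitment detected by chemiluminescent reagent, read after 1 h at ambient temperature.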
D2 PAM-2: HTS Assay for Positive Allosteric Modulators of the Human D2 Dopamine Receptor: Primary Screen for Potentiators. D(2) dopamine receptor (Homo sapiens), P14416. 340,000 compounds, 0.34% hits. potentiation, % at 10 µM. HEK293 T-REx D2, calcium flux, EC20 dopamine potentiation;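 active = potentiation over 3 SD above the plate norm, cut at about 30% in these data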; note: 0% is about no effect
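Cells plated with tetracycline inducer and held overnight at 30 C; calcium dye loaded 30–90 min at room temperature; baseline taken, compound added and read 180 s; EC20 dopamine then added and read 180 s.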
D2 antagonist: HTS Assay for Allosteric Antagonists of the Human D2 Dopamine Receptor: Primary Screen for Antagonists; D(2) dopamine receptor (Homo sapiens), P14416; HEK293 TREx D2 cells, calcium flux, dopamine EC80; inhibition, % at 10 µM; 340,000 compounds, 2% hits; AID 485344, 2010; in the data active = inhibition above about 30%; inactive = below that, where a call was filed; note: 0% is about no effect
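Inhibition of EC80 dopamine-driven calcium flux, recorded kinetically, defines activity here; cells are a tetracycline-induced HEK293 T-REx line expressing force-coupled D2.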
D2 ag-2: HTS Assay for Allosteric Agonists of the Human D2 Dopamine Receptor: Primary Screen for Agonists; activation, % at 2 µM; D(2) dopamine receptor (Homo sapiens), P14416; AID 485358, 2010; HEK293 T-REx D2 cells, calcium flux agonist mode; 340,000 compounds, 0.53% hits;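 active = activation over 3 SD above normal in the single-dose calcium agonist read, cut at about 30% in these data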; note: 0% is about no effect
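Agonism is scored from calcium flux in a force-coupled, inducible HEK293 cell line expressing D2, read kinetically for 180 s after compound addition against dopamine controls.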
Numbers without * were called inactive.

What do the screens show for `COc1ccccc1OCC(=O)NNC(=O)c1cccs1`?
D2 PAM-1: 6; D2 ag-1: -3; D2 PAM-2: 5; D2 antagonist: -3; D2 ag-2: 0

What do the screens show for `CCN(Cc1nc(-c2ccc(OC)cc2)oc1C)S(=O)(=O)c1ccc(Cl)cc1`?
D2 PAM-2: 3; D2 ag-2: 2

What do the screens show for `Cc1ccc2nc(NC(=O)c3nc(SCc4ccccc4C)ncc3Cl)sc2c1`?
D2 PAM-2: -7; D2 ag-2: 1

How did O=C(NCCCO)C(=O)NCC(c1ccc2c(c1)OCO2)N1CCOCC1 (configuration not stated) do in these assays?
D2 PAM-2: -1; D2 ag-2: -2

What do the screens show for `COc1ccccc1NC(=O)c1ccc2c(c1)nnn2C`?
D2 PAM-1: -2; D2 ag-1: -6; D2 PAM-2: 3; D2 antagonist: 71*; D2 ag-2: 0

Results for CCOc1cc(/C=N/NC(=O)c2cccnc2)ccc1O ?
D2 PAM-1: 3; D2 ag-1: -8; D2 PAM-2: 4; D2 antagonist: 31*; D2 ag-2: 0

Results for CCOc1ccccc1CNC(=O)c1ccc(NC(=O)N2CCSc3ncccc32)cc1 ?
D2 PAM-2: 3; D2 ag-2: 0

How did CCOC(=O)C1(CC2CCCCO2)CCN(Cc2ccc(OC)cc2F)CC1 (configuration not stated) do in these assays?
D2 PAM-1: -15; D2 ag-1: -3; D2 PAM-2: -21; D2 antagonist: 61*; D2 ag-2: -1

Results for CC(C)(CC(=O)O)Cc1nc(-c2ccc(Cl)cc2)no1 ?
D2 PAM-1: -6; D2 ag-1: -3; D2 PAM-2: -4; D2 antagonist: 44*; D2 ag-2: -2

What do the screens show for `COc1cc(C(C(=O)NC2CCCC2)N(C(=O)c2snc(C(N)=O)c2N)C2CCCC2)cc(OC)c1OC` (configuration not stated)?
D2 PAM-1: 5; D2 ag-1: 6; D2 PAM-2: -1; D2 antagonist: 32*; D2 ag-2: -1

What do the screens show for `CCc1ccc(C(=O)NC(Cc2c[nH]c3ccccc23)C(=O)OCC(=O)c2ccc(Br)cc2)cc1` (configuration not stated)?
D2 PAM-2: -8; D2 ag-2: -1

Results for Cc1ccc(S(=O)(=O)N(C)C)cc1NC(=S)N(CCC#N)Cc1cccnc1 ?
D2 PAM-1: -16; D2 ag-1: -5; D2 PAM-2: -13; D2 antagonist: 43*; D2 ag-2: 0

What do the screens show for `Cc1ccc(Sc2ccc(CN3CCCC3)cc2[N+](=O)[O-])cc1`?
D2 PAM-1: -12; D2 ag-1: 1; D2 PAM-2: -15; D2 antagonist: 36*; D2 ag-2: 1

What do the screens show for `CCOc1ccc(CNC(=O)Cn2nc(C)c3nn(-c4ccc(Cl)cc4)c(C)c3c2=O)cc1OC`?
D2 PAM-2: -3; D2 ag-2: -2

How did O=C(CCS(=O)(=O)Cc1ccc(Cl)cc1)NCCCN1CCN(c2ccccc2F)CC1 do in these assays?
D2 PAM-1: 3; D2 ag-1: 2; D2 PAM-2: 23; D2 antagonist: 1; D2 ag-2: 0

How did O=C(NCCCN1CCN(c2ccccc2)CC1)C1CCCN(c2ncnc3c2nc2n3CCCCC2)C1 (configuration not stated) do in these assays?
D2 PAM-1: -29; D2 ag-1: 0; D2 PAM-2: -29; D2 antagonist: 59*; D2 ag-2: 12

How did O=C1c2ccccc2C(=O)C1(c1ccccc1)N1CCN(c2cccc(Cl)c2)CC1 do in these assays?
D2 PAM-2: 2; D2 ag-2: 0

What do the screens show for `Cc1sc2nc(CSCC(=O)Nc3c(F)cccc3F)[nH]c(=O)c2c1C`?
D2 PAM-1: 7; D2 ag-1: -2; D2 PAM-2: 4; D2 antagonist: 2; D2 ag-2: 0

Results for CCCN(CCC)CCCNC(=O)c1ccc2c(c1)N(CC)C(=O)c1ccccc1S2=O (configuration not stated) ?
D2 PAM-1: -6; D2 ag-1: -1; D2 PAM-2: -22; D2 antagonist: 107*; D2 ag-2: 0

How did COc1ccc(/C=N/NC(=O)c2sccc2OCc2ccc(F)cc2)cc1OC do in these assays?
D2 PAM-1: 17; D2 ag-1: -2; D2 PAM-2: -8; D2 antagonist: 37*; D2 ag-2: -1

What do the screens show for `O=C1C(NS(=O)(=O)c2cccs2)=C(N2CCOCC2)C(=O)c2ccccc21`?
D2 PAM-1: -20; D2 ag-1: -6; D2 PAM-2: 3; D2 antagonist: 38*; D2 ag-2: 0

How did CC1CCCCN1S(=O)(=O)c1ccc2c(c1)oc(=O)n2CC(=O)Nc1ccc(Cl)cc1 (configuration not stated) do in these assays?
D2 PAM-2: -4; D2 ag-2: 1

How did Cc1cn2c(=O)cc(COc3cccc(NC(=O)c4ccccc4Cl)c3)nc2s1 do in these assays?
D2 ag-2: -1

Results for CCOC(=O)c1ccc(NC(=O)c2cnn(-c3ccc(C)cc3C)c2C2CCN(C(=O)OC(C)(C)C)CC2)cc1 ?
D2 PAM-2: -1; D2 ag-2: 1

What do the screens show for `CCN1CCN(C(=O)Nc2cccc(C(F)(F)F)c2)CC1`?
D2 PAM-1: -7; D2 ag-1: 1; D2 PAM-2: -6; D2 antagonist: -4; D2 ag-2: 0

What do the screens show for `C=CCC1c2cccc(C(=O)O)c2C(=O)N1c1cccc(OC)c1` (configuration not stated)?
D2 PAM-1: -4; D2 ag-1: -3; D2 PAM-2: 0; D2 antagonist: -5; D2 ag-2: 0

What do the screens show for `CCCn1cc(S(=O)(=O)CC(=O)Nc2ccc(OC)cc2OC)c2ccccc21`?
D2 PAM-1: 68*; D2 ag-1: 9; D2 PAM-2: -2; D2 antagonist: 4; D2 ag-2: -1

How did COc1ccc(CNC(=O)CC(c2ccc(OC)c(OC)c2)N2Cc3ccccc3C2=O)cc1 (configuration not stated) do in these assays?
D2 PAM-2: -14; D2 ag-2: 1

How did CN1CCN(c2nc(-c3cccs3)cc(C(F)(F)F)n2)CC1 do in these assays?
D2 PAM-1: -23; D2 ag-1: -1; D2 PAM-2: -15; D2 antagonist: 32*; D2 ag-2: -1

How did CC1=CC(C)(C)N(C(=O)CN2C(=O)CCC2=O)c2ccc(C)cc21 do in these assays?
D2 PAM-1: -2; D2 ag-1: -2; D2 PAM-2: 11; D2 antagonist: 30*; D2 ag-2: -1

What do the screens show for `CC1CCCN(c2nc3c(c(=O)n(C)c(=O)n3C)n2CCSc2nc3ccccc3o2)C1` (configuration not stated)?
D2 PAM-1: -5; D2 ag-1: -2; D2 PAM-2: 30*; D2 antagonist: -11; D2 ag-2: -1

What do the screens show for `CCCCc1ccc(NC(=S)NCCO)cc1`?
D2 PAM-1: -8; D2 ag-1: 1; D2 PAM-2: 13; D2 antagonist: 31*; D2 ag-2: 0

Results for COc1ccc(NS(=O)(=O)c2ccc(C)c(C(=O)NCC(c3ccco3)N(C)C)c2)cc1 (configuration not stated) ?
D2 PAM-1: -19; D2 ag-1: -2; D2 PAM-2: -4; D2 antagonist: 23; D2 ag-2: 1
